3T3 cytotox: NIH 3T3 cell cytotoxicity; 94,000 tested, 4.3% active; NIH 3T3 viability, CellTiter-Glo ATP luminescence, 48-72 h; Potency, µM (top dose mostly 96.7 µM), actives largely listed as inhibitors; AID 1345082; further: nearly all actives have a fitted effect of over 55% in size
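ATP-dependent luminescence (CellTiter-Glo) served as the viability signal for NIH 3T3 cells treated with compound for 48 or 72 hr at 37 °C.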
FLuc inh: inhibitors of firefly (Photinus pyralis) luciferase; purified P. pyralis luciferase, luminescence, biochemical; Potency, µM (series often up to 115 µM), hits mostly inhibitors; 76,000 tested, 2.5% active; AID 1347043; further: nearly all actives have a fitted effect of over 65% in size
Target sequence (P08659 whole entry, looked up): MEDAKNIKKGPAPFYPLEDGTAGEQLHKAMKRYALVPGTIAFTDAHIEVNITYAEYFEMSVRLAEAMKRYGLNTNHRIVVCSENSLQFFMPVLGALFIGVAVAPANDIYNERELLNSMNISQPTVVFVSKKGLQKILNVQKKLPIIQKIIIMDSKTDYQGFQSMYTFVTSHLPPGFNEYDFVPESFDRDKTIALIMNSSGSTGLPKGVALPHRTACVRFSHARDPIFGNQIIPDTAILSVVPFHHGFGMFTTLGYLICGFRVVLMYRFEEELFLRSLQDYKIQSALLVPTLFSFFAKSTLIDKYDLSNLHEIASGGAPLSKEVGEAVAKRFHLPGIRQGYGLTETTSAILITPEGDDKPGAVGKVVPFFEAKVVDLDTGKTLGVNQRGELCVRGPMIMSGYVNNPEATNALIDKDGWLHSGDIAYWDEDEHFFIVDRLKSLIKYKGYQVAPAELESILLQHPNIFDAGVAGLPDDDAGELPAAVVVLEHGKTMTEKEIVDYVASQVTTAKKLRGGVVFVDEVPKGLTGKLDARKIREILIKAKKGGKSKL
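Cell-free enzyme assay, 10nM P. pyralis luciferase, luciferin and ATP each at 10uM. Inhibition profiled over a 6-point titration, read as luminescence.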
HEK cytotox: cytotoxic compounds in HEK 293 cells; HEK 293 viability, ATP luminescence (CellTiter-Glo), 48-72 h; Potency, µM (highest dose often 115 µM), usual class: inhibitors; 94,000 tested, 6.6% active; AID 1345083; further: nearly all actives have a fitted effect of over 60% in size
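HEK 293 cells at 250 cells/well were exposed to compounds by pintool transfer for 48 or 72 hr at 37 degree Celsius, 5% CO2. Viability was read as ATP-coupled luminescence with CellTiter-Glo after 10 min at room temperature.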
NPR1 antag: antagonists of human natriuretic peptide receptor Npr1. AID 1347048. P16066. 76,000 tested, 1.6% active. Potency, µM (titrated, usually from 46.3 µM), most hits filed as inhibitors. HEK293 hNpr1 GloSensor cGMP, ANP-stimulated luminescence; calls by dose curve; further: nearly all actives have a fitted effect of over 60% in size
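Compound pre-incubated 30 min at room temperature on GloSensor-loaded HEK293 cells stably carrying hNpr1 and the pGS-40F cGMP biosensor. Stimulation uses hNppA at 0.1 nM final; luminescence is taken at baseline and 20 min post-agonist.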
Each line names hits and unclear results; the compound was inactive in the other large screens. Sampled rows, rich in hits. Any-hit rate of the full collection: about 11%. Unless noted, the call rests on the fitted dose curve; in most records, active means well fitted curve in the direction sought with a large enough effect; inconclusive means small, poorly fitted or top-dose-only effect, or another doubt; inactive means no such curve, though single readings can be large; an effect the other way counts as inactive or inconclusive.

Cc1nn(-c2ccccc2)c2c1C(C(C)C)N(C1CN(C(=O)Cc3cccc(Cl)c3)C1)C2=O (centres undefined)	3T3 cytotox 25µM, HEK cytotox 25µM (no result: FLuc inh, NPR1 antag)
COC1CCN(C(=O)c2ccnc(-c3nnc4ccc(N(C)C)nn34)c2)CC1	3T3 cytotox 45µM
COc1cc(C)ccc1OCc1cc(C(=O)N(C)Cc2ncccc2C)no1	3T3 cytotox 35µM, HEK cytotox 40µM
O=C(NCc1ccc(F)cc1)c1nc2cccnc2n(CCc2ccccc2)c1=O	HEK cytotox inconclusive (no result: FLuc inh, NPR1 antag)
COc1ccc(Cc2nnc3ccc(C(=O)NCc4ccc(F)cc4)cn23)cc1	3T3 cytotox inconclusive (no result: FLuc inh, NPR1 antag)
CC1(C(=O)NCC2CC2)CCCc2cnc(NCc3ccccc3)nc21 (centres undefined)	3T3 cytotox inconclusive, HEK cytotox inconclusive
COc1ccc(C(=O)NC2CCN(C(=O)c3ccc(-c4cccc(OC)c4)cc3)CC2)cc1	HEK cytotox inconclusive (no result: FLuc inh, NPR1 antag)
COc1ccc(CNC(=O)c2cc(-c3ccc(F)cc3)nc3c2cnn3C)cc1	3T3 cytotox 40µM, HEK cytotox 45µM (no result: FLuc inh, NPR1 antag)
CCOc1ccccc1C(=O)N1CCC(Oc2nccnc2N(C)C)C1 (centres undefined)	FLuc inh 32µM, HEK cytotox inconclusive
O=C(NCCC1=CCCCC1)C1CCN(C(=O)c2ncn3c2COC(c2ccc(Cl)cc2)C3)CC1 (centres undefined)	FLuc inh inconclusive, HEK cytotox inconclusive
S=C(NC1CCCCC1)N[C@H]1CO[C@H]2[C@@H]1OC[C@@H]2n1cc(-c2ccccn2)nn1	3T3 cytotox inconclusive, HEK cytotox 89.1µM, NPR1 antag inconclusive
CN1CCC(C(=O)N2Cc3ccccc3CC3(CCN(Cc4ccncc4)C3)C2)CC1 (centres undefined)	none (no result: FLuc inh, NPR1 antag)
CN1CCN(Cc2ccc(CC3CCN(C(=O)c4ccc5cc[nH]c5c4)CC3)cc2)CC1	3T3 cytotox 32µM, HEK cytotox inconclusive (no result: FLuc inh, NPR1 antag)
COCc1cc(=O)n(CC(=O)Nc2cc(Cl)ccc2OC)c(N2CCOCC2)n1	3T3 cytotox inconclusive, HEK cytotox inconclusive
COc1ccc(CC(=O)NC2CCCN(Cc3ccc(-c4cccc(OC)c4)cc3)C2)cc1 (centres undefined)	3T3 cytotox 35µM, HEK cytotox 25µM (no result: FLuc inh, NPR1 antag)
Cn1ccc2c(C(=O)NCc3cccnc3)nc(-c3cccc(O)c3)cc21	3T3 cytotox inconclusive, HEK cytotox inconclusive
COc1ccc(CCC(=O)N2CC[C@@H]3COCCN(Cc4ccncc4)[C@@H]3C2)cc1	3T3 cytotox inconclusive, FLuc inh 40µM
COc1ccc(F)cc1-c1ccc(CN2CCC(NC(=O)c3cccc(Cl)c3)C2)cc1 (centres undefined)	3T3 cytotox 22µM, HEK cytotox 22µM (no result: FLuc inh, NPR1 antag)
CC(C)n1cc(-c2cc(C(=O)N(C)Cc3cccnc3)c3cc(F)ccc3n2)cn1	FLuc inh 35.5µM, HEK cytotox inconclusive
COC(=O)[C@@H]1Cc2c([nH]c3ccccc23)[C@H]2C[C@@H](NCc3cccnc3)C[C@@H](c3ccc(OC(F)(F)F)cc3)N21	3T3 cytotox 32µM, HEK cytotox 28µM
CN(C)Cc1nnc(C2CC(NC(=O)c3cc4ncccn4n3)C2)n1C (centres undefined)	none
O=C(NCc1ccc2c(c1)OCO2)c1cnc2c(c1)N(C(=O)CCc1ccccc1)CCC2	3T3 cytotox inconclusive, HEK cytotox inconclusive
CC(C)n1cc2cc(C(=O)NC3CCCCCC3)sc2c1	3T3 cytotox inconclusive, HEK cytotox inconclusive
COCCNC(=O)C1CCCN1Cc1ccc(-c2cncnc2)cc1 (centres undefined)	none (no result: FLuc inh, NPR1 antag)
O=C(Cc1ccc(F)cc1)N1CCN(c2ccnc3ccnn23)CC1	HEK cytotox inconclusive (no result: FLuc inh, NPR1 antag)
O=C(CN1C(=O)C(c2ccccc2)=NC12CCCCC2)NC1CCCC1	3T3 cytotox inconclusive, HEK cytotox 28µM
COc1cncc(N2CC3(COCC(=O)N(Cc4cccc(OC(F)(F)F)c4)C3)C2)c1	3T3 cytotox inconclusive, HEK cytotox inconclusive
COC(=O)[C@@H]1Cc2c([nH]c3ccccc23)[C@H]2C[C@@H](NCCCn3ccnc3)C[C@@H](c3ccccc3)N21	3T3 cytotox 20µM, HEK cytotox inconclusive
CC1(C)[C@H](Cc2cc(COc3ccccc3)on2)C[C@@H]1NC(=O)COc1ccccc1	3T3 cytotox 63.1µM, HEK cytotox 50.1µM, NPR1 antag inconclusive
Cc1cc(C)cc(C(=O)N2CCCN(C)c3ccccc32)c1	3T3 cytotox inconclusive, HEK cytotox 39.8µM
Cc1nc(CC(=O)NCc2ccc3[nH]c(-c4ccc(F)cc4)c(C)c3c2)cs1	3T3 cytotox inconclusive, FLuc inh 35µM, HEK cytotox inconclusive, NPR1 antag inconclusive
Cc1cc(C)cc(-c2ccc(CN3CCCC(NC(=O)N(C)C)C3)cc2)c1 (centres undefined)	3T3 cytotox inconclusive, HEK cytotox 32µM (no result: FLuc inh, NPR1 antag)
Cc1ccc(CN2CCC3(CC2)OC(=O)N(Cc2ccc(O)cc2)C3(C)c2ccccc2)o1 (centres undefined)	3T3 cytotox inconclusive, HEK cytotox inconclusive
O=C(Nc1ccccc1)c1cnc2n1CCN(Cc1cccc(O)c1)CC2	3T3 cytotox inconclusive, FLuc inh inconclusive, HEK cytotox inconclusive
CN(C(=O)[C@@H]1C[C@@H](c2ccc(F)cc2)N(CCOc2ccccc2)C1)c1cccnc1	3T3 cytotox inconclusive, HEK cytotox inconclusive
Cc1nc(NC(=O)C2c3ccccc3C(=O)N(C3CCCC3)C23CCCC3)sc1C (centres undefined)	3T3 cytotox inconclusive
COc1ccc(C(=O)Nc2ccc(C(O)[C@H]3COCC(=O)N3CC(C)C)cc2)cc1 (some centres undefined)	FLuc inh 25.1µM, HEK cytotox inconclusive
Cc1cc(=O)n(CC(=O)Nc2cccc(C)c2C)c(N(C)Cc2ccccc2)n1	3T3 cytotox inconclusive, HEK cytotox inconclusive
Cc1noc(C)c1Cc1ccc(C(=O)N2CCC(OCCOc3ccccc3)CC2)o1	3T3 cytotox inconclusive, HEK cytotox 40µM (no result: FLuc inh, NPR1 antag)
O=C(CCN1CCCCO1)N1CCCC(CCc2ccc(F)c(F)c2)C1 (centres undefined)	HEK cytotox inconclusive
CC1(C(=O)N2CCN(c3ccccn3)CC2)CCc2cnc(NCc3ccccc3)nc21 (centres undefined)	3T3 cytotox inconclusive, HEK cytotox 100µM
COc1ccccc1CCNC(=O)C1CC(c2ccc(F)c(C)c2)CN(C(=O)C2CC2)C1 (centres undefined)	3T3 cytotox 40µM, HEK cytotox 35µM
COc1ccc(-c2ccc3ncc(Nc4cccnc4OC)n3n2)cc1OC	HEK cytotox 14µM
CC1(CNc2ccccc2)COc2ccc(C(=O)Nc3ccc4[nH]ccc4c3)cc2N1 (centres undefined)	3T3 cytotox 39.8µM, FLuc inh 10µM, HEK cytotox inconclusive
Cc1ccsc1C(=O)N1CCC(Cc2nc(-c3ccncc3)n[nH]2)CC1	none (no result: FLuc inh, NPR1 antag)
O=C(NCc1c[nH]c2ncccc12)c1cccc(Cl)c1	3T3 cytotox inconclusive
O=C(COc1ccccc1Cl)N1CCCC(O)(CN2CCCC2)C1 (centres undefined)	none
O=C1CCCCN1CCNc1ccc(-c2nc(-c3ccccc3F)no2)cn1	3T3 cytotox inconclusive, FLuc inh 14µM, HEK cytotox inconclusive

Bioassay records (PubChem BioAssay)
